From PubChem BioAssay AID651725 (National Center for Advancing Translational Sciences (NCATS), 2012)
The whole screen tested about 360,000 compounds, of which about 2,000 (0.56%) were called active. Inconclusive results (about 2%) are left out. No stated cut-off is given here; in the data, active means activity change below about -65%; inconclusive means mostly about -30% to -63%; inactive means weaker than that. What follows is part of a selection rich in actives, with near analogues and random picks from the rest.

Biological target: Homeobox protein SIX1 (Homo sapiens) + Protein phosphatase EYA2 (Homo sapiens) (UniProt Q15475+O00167)
Experiment: qHTS Assay for Inhibitors of the Six1/Eya2 Interaction
Details: AlphaScreen GST-Six1/His-Eya2 binding, biochemical; stronger effect = lower value
From the text: Its expression is low or undetectable in normal adult breast tissue but the gene is over-expressed in 50% of primary breast tumors and 90% of metastatic lesions. […] Similar to Six1, Eya2 is also not expressed in most normal adult tissues, but is reexpressed in cancers. The Six1-Eya interaction is essential for proliferation during embryonic development, and both Six1 and Eya2 have been independently implicated in the same types of cancer. Because Six1 and Eya2 are embryonic genes with little expression in adult tissues, inhibitors of their expression/activity are likely to have limited side effects. Our goal is to identify inhibitors of the Six1/Eya interaction for potential cancer therapy. To this end, we have developed a homogenous AlphaScreen assay targeting the Six1/Eya interaction. We performed a large scale HTS of the Molecular Libraries Small Molecule Repository (MLSMR) to identify inhibitors of the Six1/Eya interaction as potential anti-cancer therapeutics. Compounds identified can also be used as chemical probes to better understand the biological functions of Six1 and Eya. NIH Chemical Genomics Center [NCGC] NIH Molecular Libraries Probe Centers Network [MLPCN] MLPCN Grant: DA033147 Assay Submitter (PI): Rui Zhao, University of Colorado Denver
The first step of the 5 uL AlphaScreen assay is to dispense assay buffer (50 mM Tris, pH 8.0, 300 mM NaCl, 0.05% BSA, 0.02% Tween 20, 1 mM TCEP) into a Greiner 1536 white solid bottom microtiter plate (789175-F). Five microliters is added to Column 1, 4 uL is added to Column 2 and 3 uL is added to Columns 3 through 48. A 5X protein solution (250 nM GST-Six1 protein + 500 nM His-tagged Eya2 protein) is mixed and 1 uL is dispensed to Columns 3-48. Using a 1536 pintool, 23 nL of compound is transferred to the assay plate. A solution of 5X AlphaScreen beads is mixed (50 ug/mL Glutathione linked donor beads + Nickel chelated acceptor beads) and 1 uL is dispensed to Columns 2-48. The assay plate is incubated for one hour, with a lid, at 37 deg C in the dark. The plate is read using a Perkin Elmer Envision using an AlphaScreen protocol.
On the % scale 0 is the no-effect control and ±100 the full control effect.

Sequence of Homeobox protein SIX1 (Homo sapiens) + Protein phosphatase EYA2 (Homo sapiens) (O00167 whole entry, looked up): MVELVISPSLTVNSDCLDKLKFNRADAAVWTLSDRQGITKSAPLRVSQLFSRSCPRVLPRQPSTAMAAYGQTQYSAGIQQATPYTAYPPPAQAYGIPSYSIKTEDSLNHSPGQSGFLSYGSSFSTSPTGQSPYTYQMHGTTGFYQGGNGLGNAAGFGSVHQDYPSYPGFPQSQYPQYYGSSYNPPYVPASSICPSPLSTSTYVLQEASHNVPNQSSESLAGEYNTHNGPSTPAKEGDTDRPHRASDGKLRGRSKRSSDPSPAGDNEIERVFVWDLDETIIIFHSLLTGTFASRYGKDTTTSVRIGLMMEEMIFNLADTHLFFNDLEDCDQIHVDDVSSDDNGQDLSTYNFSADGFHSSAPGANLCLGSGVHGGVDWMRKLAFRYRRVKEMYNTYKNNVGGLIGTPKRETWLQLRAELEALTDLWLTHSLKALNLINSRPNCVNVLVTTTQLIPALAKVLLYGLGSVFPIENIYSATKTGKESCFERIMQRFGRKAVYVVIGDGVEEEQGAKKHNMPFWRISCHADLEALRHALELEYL
Sequence of Homeobox protein SIX1 (Homo sapiens) + Protein phosphatase EYA2 (Homo sapiens) (Q15475 whole entry, looked up): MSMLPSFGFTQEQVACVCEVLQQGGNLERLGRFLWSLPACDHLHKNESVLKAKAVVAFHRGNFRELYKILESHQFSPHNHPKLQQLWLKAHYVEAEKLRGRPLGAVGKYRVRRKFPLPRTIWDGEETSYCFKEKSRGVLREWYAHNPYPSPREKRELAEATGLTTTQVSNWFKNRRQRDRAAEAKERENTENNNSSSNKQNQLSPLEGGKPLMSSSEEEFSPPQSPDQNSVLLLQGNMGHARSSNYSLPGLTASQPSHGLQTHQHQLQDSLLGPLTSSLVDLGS

Structure (SMILES)	activity change
CCc1nnc(NS(=O)(=O)c2ccc(N=Cc3c(O)n(-c4ccccc4)c(=O)[nH]c3=O)cc2)s1	1.54% (inactive)
COc1ccccc1-n1c(O)c(C=NC2CC2)c(=O)[nH]c1=O	0.906% (inactive)
O=C1NCN(c2ccccc2)C12CCN(C(c1cccs1)c1nnnn1C1CCCCC1)CC2 (stereo not given)	-13.5% (inactive)
O=c1[nH]c(=S)n(C2CC2)c(O)c1/C=N/N1CCOCC1	-0.819% (inactive)
CCC(=O)CC(c1ccc([N+](=O)[O-])cc1)c1c(O)c2ccccc2oc1=O (stereo not given)	0.567% (inactive)
Cc1cccc(-n2c(O)c(/C=N/N3CCOCC3)c(=O)[nH]c2=S)c1	-2.01% (inactive)
CC[C@H]1CC2CN3CCc4c([nH]c5ccccc45)C(C(=O)OC)(C2)C13 (stereo not given in full)	-23.8% (inactive)
COC(=O)C[C@H]1CC[C@H]2NC[C@@H](O)COC[C@@H]2O1	4.76% (inactive)
O=C(NCC(c1cccnc1)N1CCN(c2ccccc2)CC1)Oc1ccccc1 (stereo not given)	-4.91% (inactive)
O=c1[nH]c(=O)n(Cc2ccccc2)c(O)c1/C=N/Nc1c(F)c(F)c(F)c(F)c1F	1% (inactive)
O=C(N/N=C/c1c(O)n(C2CC2)c(=S)[nH]c1=O)c1ccccc1	-88.6% (active)
CCOC(=O)[C@]12Cc3cc(OC)ccc3[C@H]1N(C(C)C)C(=O)c1ccccc12	-2.51% (inactive)
O=c1[nH]c2ccccc2n1C1CCN(C(c2ccccc2)c2nnnn2Cc2ccccc2)CC1 (stereo not given)	-20.3% (inactive)
O=c1[nH]c(=O)n(CCc2ccc(F)cc2)c(O)c1/C=N/N1CCCCC1	5.39% (inactive)
COc1ccc(-n2nnnc2C(c2cccc3ccccc23)N2CCC(n3c(=O)[nH]c4ccccc43)CC2)cc1 (stereo not given)	-11.3% (inactive)
C[C@]12CCC3C(CC[C@H]4[C@H](O)[C@H](O)CC[C@]34C)C1CC[C@@H]2O (stereo not given in full)	0% (inactive)
CCCCC(=O)N/N=C/c1c(O)n(-c2ccccc2)c(=O)[nH]c1=O	-83.5% (active)
O=C(N/N=C/c1c(O)n(Cc2ccccc2)c(=O)[nH]c1=O)c1ccccc1	-70.8% (active)
CCCCC(=O)N/N=C/c1c(O)n(CCC2=CCCCC2)c(=O)[nH]c1=O	-75.4% (active)
CCCCC(=O)N/N=C/c1c(O)n(CC)c(=S)n(CC)c1=O	-9.7% (inactive)
COP(=O)(NS(=O)(=O)c1ccccc1)OC	12.4% (inactive)
CC12CN3CC(C)(CN(C1)C3c1cccs1)C2 (stereo not given)	-7.54% (inactive)
CC1(C)Cc2c(C#N)c(N3CCNCC3)nc(-c3ccco3)c2CS1	-3.88% (inactive)
CCOC(=O)[C@]12Cc3ccccc3[C@H]1N(C1CCCCC1)C(=O)c1cc(OC)ccc12	-3.21% (inactive)
COc1ccc(CCn2c(O)c(C=NC3CC3)c(=O)[nH]c2=O)cc1OC	-3.07% (inactive)
CC/C(=N\NC(=O)c1ccccc1O)c1c(O)n(Cc2ccccc2)c(=O)[nH]c1=O	-9.73% (inactive)
CCC(C)n1c(O)c(/C=N/Nc2nc3c(c(=O)n(C)c(=O)n3C)n2C)c(=O)[nH]c1=S (stereo not given)	-86.1% (active)
CC(C)c1ccc(-n2c(O)c(/C=N/N3CCOCC3)c(=O)[nH]c2=S)cc1	5.13% (inactive)
CC(C)c1ccc(OCC(=O)N2CCN(C)CC2)c(Br)c1	-2.15% (inactive)
O=C(N/N=C/c1c(O)n(C2CC2)c(=S)[nH]c1=O)c1ccccc1Cl	-80.8% (active)
